# Results filed as inconclusive are left out. Entries that show only a call come without a potency. Where a structure was tested more than once in an assay, its records may differ in their call. Active and inactive are the calls of the source. Unless noted, the call rests on the fitted dose curve; in most records, active means well fitted cell-killing curve with a large enough effect in the repeat runs; inconclusive means weak or mixed curves, or effect the other way; inactive means no such curve, though single readings can be large or run the other way.
# Target: Retinoic acid receptor RXR-alpha (Homo sapiens) (UniProt P19793)
# Assay: qHTS assay to identify small molecule agonists of the RXR signaling pathway (AID 1159527; calls by dose curve; further: nearly all actives have a fitted effect of over 35% in size; further: potency means the concentration at half of the fitted maximal effect)
# Conditions: HEK293T RXRa-UAS-bla, beta-lactamase ratio, 16 h; series mostly up to 76.8 µM; activation: at the top concentration
# Outline: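 Cells plated at 2,000/well, rested 5 hr at 37 C, pin-dosed with DMSO compound solutions, incubated 16 hr, then loaded with B/G FRET substrate for 2 hr at RT before dual-emission fluorescence reading.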
# Sequence of Retinoic acid receptor RXR-alpha (Homo sapiens) (P19793 whole entry, looked up): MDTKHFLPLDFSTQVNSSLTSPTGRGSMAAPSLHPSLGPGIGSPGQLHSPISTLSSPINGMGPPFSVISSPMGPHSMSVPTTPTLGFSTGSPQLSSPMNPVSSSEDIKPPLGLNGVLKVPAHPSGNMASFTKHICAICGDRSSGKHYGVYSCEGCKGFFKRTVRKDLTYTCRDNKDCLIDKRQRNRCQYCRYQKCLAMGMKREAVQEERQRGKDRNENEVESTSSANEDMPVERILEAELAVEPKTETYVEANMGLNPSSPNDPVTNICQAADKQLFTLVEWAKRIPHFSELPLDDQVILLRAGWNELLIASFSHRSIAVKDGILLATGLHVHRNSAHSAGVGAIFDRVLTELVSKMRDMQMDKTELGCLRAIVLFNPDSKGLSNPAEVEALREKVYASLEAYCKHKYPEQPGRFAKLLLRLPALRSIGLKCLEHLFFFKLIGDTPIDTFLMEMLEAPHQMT
Compound,Potency,activation
CON(C)C(=O)Nc1ccc(Cl)c(Cl)c1,inactive,
OCCN(CCO)CCO,,3.65% (inactive)
CC(C)C1(C)N=C(c2nc3ccccc3cc2C(=O)O)NC1=O (configuration not stated),inactive,
Clc1cccc(Cl)c1Cl,,0.228% (inactive)
O=[N+]([O-])c1ccccc1,inactive,
Cc1ccc(N)cc1Cl,inactive,
O=c1[nH]c(=O)[nH]c(=O)[nH]1,inactive,
O=C(NC(=O)c1c(F)cccc1F)Nc1cc(Cl)c(OC(F)(F)C(F)C(F)(F)F)cc1Cl (configuration not stated),,5.84% [at 35.3 µM] (inactive)
Cc1cc(Cl)ccc1O,inactive,
CN=C=S,inactive,
CC(C)(C)OOC(=O)c1ccccc1,,-11% (inactive)
O=NN1CCCC1,,3.3% (inactive)
CC(C)C#N,9.26 µM (active) and inactive,
C#CCN(C)[C@H](C)Cc1ccccc1,inactive,
c1ccc(-c2ccccc2)cc1,inactive,
c1cc2c3c(cccc3c1)CC2,,15% (inactive)
CNC(=O)Oc1ccccc1OC(C)C,inactive,
O=Cc1cccc(Oc2ccccc2)c1,inactive,

Compound,Potency,activation
CC(C)(Cl)Cl,inactive,
NCC(O)c1ccc(O)cc1 (configuration not stated),inactive,
C=CC(N)=O,,-3.6% (inactive)
BrCCBr,,5.93% (inactive)
Nc1ccccc1C(=O)O,inactive,
CN(C)CCO,inactive,
CC1C=[C-]C=C1.[C-]#[O+].[C-]#[O+].[C-]#[O+].[Mn],inactive,
O=[N+]([O-])c1ccc([As](=O)(O)O)cc1,,-1.29% [at 35.3 µM] (inactive)
Clc1ccc(Cl)cc1,inactive,
CC(C)(C)C(O)(CCc1ccc(Cl)cc1)Cn1cncn1 (configuration not stated),inactive,
C1CC2OC2CC1C1CO1 (configuration not stated),,12.8% (inactive)
Nc1ccc(Oc2ccc(N)cc2)cc1,,-4.79% (inactive)
COCCl,,14.2% (inactive)
CC(C)OC(=O)Nc1ccccc1,,-8.15% (inactive)
CN(C)N=O,inactive,
Clc1ccccc1Cl,inactive,
CCc1cccc(C)c1N(C(=O)CCl)C(C)COC (configuration not stated),,-18.7% (inactive)
CCCCOC(=O)c1ccccc1C(=O)OCCCC,,-16% (inactive)

# Test system: not listed separately
# Assay: qHTS assay to identify small molecule agonists of the RXR signaling pathway - cell viability counter screen (AID 1159529);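 further: HEK 293T cells carrying an RXR-alpha UAS beta-lactamase reporter; nearly all actives have a fitted effect of over 50% in size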
# Conditions: RXR-alpha-bla HEK293T viability, CellTiter-Glo, 16 h; series mostly up to 76.8 µM; activity change, negative = cytotoxicity: at the top concentration
# Outline: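 Steps: seed RXR-alpha-UAS-bla HEK 293T cells in assay medium containing 2% charcoal-stripped FBS; incubate 5 hr; add compounds in DMSO; incubate 16 hr at 37 C; after the bla read, add CellTiter-Glo and read luminescence at 30 min.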
Compound,Potency,"activity change, negative = cytotoxicity"
CON(C)C(=O)Nc1ccc(Cl)c(Cl)c1,inactive,
OCCN(CCO)CCO,inactive,
CC(C)C1(C)N=C(c2nc3ccccc3cc2C(=O)O)NC1=O (configuration not stated),inactive,
Clc1cccc(Cl)c1Cl,inactive,
O=[N+]([O-])c1ccccc1,inactive,
Cc1ccc(N)cc1Cl,inactive,
O=c1[nH]c(=O)[nH]c(=O)[nH]1,inactive,
O=C(NC(=O)c1c(F)cccc1F)Nc1cc(Cl)c(OC(F)(F)C(F)C(F)(F)F)cc1Cl (configuration not stated),inactive,
Cc1cc(Cl)ccc1O,inactive,
CN=C=S,inactive,
CC(C)(C)OOC(=O)c1ccccc1,inactive,
O=NN1CCCC1,,5.43% (inactive)
CC(C)C#N,inactive,
C#CCN(C)[C@H](C)Cc1ccccc1,inactive,
c1ccc(-c2ccccc2)cc1,inactive,
c1cc2c3c(cccc3c1)CC2,inactive,
CNC(=O)Oc1ccccc1OC(C)C,inactive,
O=Cc1cccc(Oc2ccccc2)c1,inactive,

Compound,Potency,"activity change, negative = cytotoxicity"
CC(C)(Cl)Cl,inactive,
NCC(O)c1ccc(O)cc1 (configuration not stated),inactive,
C=CC(N)=O,inactive,
BrCCBr,inactive,
Nc1ccccc1C(=O)O,inactive,
CN(C)CCO,inactive,
CC1C=[C-]C=C1.[C-]#[O+].[C-]#[O+].[C-]#[O+].[Mn],inactive,
O=[N+]([O-])c1ccc([As](=O)(O)O)cc1,inactive,
Clc1ccc(Cl)cc1,inactive,
CC(C)(C)C(O)(CCc1ccc(Cl)cc1)Cn1cncn1 (configuration not stated),inactive,
C1CC2OC2CC1C1CO1 (configuration not stated),inactive,
Nc1ccc(Oc2ccc(N)cc2)cc1,inactive,
COCCl,inactive,
CC(C)OC(=O)Nc1ccccc1,inactive,
CN(C)N=O,inactive,
Clc1ccccc1Cl,inactive,
CCc1cccc(C)c1N(C(=O)CCl)C(C)COC (configuration not stated),inactive,
CCCCOC(=O)c1ccccc1C(=O)OCCCC,inactive,

# Reference: PubChem BioAssay (Tox21)
